Inconclusive results are not listed. Activity calls are given as the source filed them. Unless noted, the call rests on the fitted dose curve; in most records, active means well fitted curve in the direction sought with a large enough effect; inconclusive means small, poorly fitted or top-dose-only effect, or another doubt; inactive means no such curve, though single readings can be large; an effect the other way counts as inactive or inconclusive.
Experiments:
NIH3T3 = experiment: qHTS assay to identify novel small-molecules to repurpose for Merkel cell carcinoma treatment (AID 1296009); conditions: MCC and control cell lines, CellTiter-Glo viability, 72 h; at 44.8 µM (top of the series) unless noted; further: nearly all actives have a fitted effect of over 60% in size
Procedure, shortened: (§1)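 Viability readout: ATP luminescence (CellTiter-Glo) after 72 hr drug exposure at 37 degree celsius. Dose-response format was 8 points for NPC and 11 points for MIPE; data normalized to in-plate controls.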

UISO = experiment: as above; conditions: MCC and control cell lines, CellTiter-Glo viability, 72 h; series mostly up to 46 µM
Procedure, shortened: as §1

WaGa = experiment: as above; conditions: MCC and control cell lines, CellTiter-Glo viability, 72 h; series mostly up to 46 µM
Procedure, shortened: as §1

C33A = experiment: Primary qHTS to identify gynecologic anti-cancer compounds using libraries of approved drugs and bioactive compounds (AID 1345084); conditions: Gynecologic cancer cell panel viability, ATPlite luminescence, 48 h; series mostly up to 57.5 µM; further: on the % scale 0 is the no-effect control and ±100 the full control effect; nearly all actives have a fitted effect of over 55% in size
Procedure, shortened: (§2)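 Measured: luminescence after ATPlite addition (15 min, RT). Exposure: 48 h, 37 C, 5% CO2.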

CAOV3 = experiment: as above; conditions: Gynecologic cancer cell panel viability, ATPlite luminescence, 48 h; series mostly up to 57.5 µM
Procedure, shortened: as §2

CASKI = experiment: as above; conditions: Gynecologic cancer cell panel viability, ATPlite luminescence, 48 h; series mostly up to 57.5 µM
Procedure, shortened: as §2

Es-2 = experiment: as above; conditions: Gynecologic cancer cell panel viability, ATPlite luminescence, 48 h; series mostly up to 57.5 µM
Procedure, shortened: as §2

HeLa = experiment: as above; conditions: Gynecologic cancer cell panel viability, ATPlite luminescence, 48 h; series mostly up to 57.5 µM
Procedure, shortened: as §2

Hek293T = experiment: as above; conditions: Gynecologic cancer cell panel viability, ATPlite luminescence, 48 h, control line for the selectivity index; series mostly up to 57.5 µM
Procedure, shortened: as §2

JEG-3 = experiment: as above; conditions: Gynecologic cancer cell panel viability, ATPlite luminescence, 48 h; series mostly up to 57.5 µM
Procedure, shortened: as §2

OV90 = experiment: as above; conditions: Gynecologic cancer cell panel viability, ATPlite luminescence, 48 h; series mostly up to 57.5 µM
Procedure, shortened: as §2

PA-1 = experiment: as above; conditions: Gynecologic cancer cell panel viability, ATPlite luminescence, 48 h; series mostly up to 57.5 µM
Procedure, shortened: as §2

SKOV3 = experiment: as above; conditions: Gynecologic cancer cell panel viability, ATPlite luminescence, 48 h; series mostly up to 57.5 µM
Procedure, shortened: as §2

Tov-21-G = experiment: as above; conditions: Gynecologic cancer cell panel viability, ATPlite luminescence, 48 h; series mostly up to 57.5 µM
Procedure, shortened: as §2

Tov112D = experiment: as above; conditions: Gynecologic cancer cell panel viability, ATPlite luminescence, 48 h; series mostly up to 57.5 µM
Procedure, shortened: as §2

[1] = Drug repurposing screens with cells derived from glioblastoma tumor samples (AID 1345199); conditions: GBM patient neurospheres viability, ATP luminescence, 48 h; further: on the % scale 0 is the no-effect control and ±100 the full control effect; nearly all actives have a fitted effect of over 40% in size
Procedure, shortened: (§3)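 Primary testing used CD133+ neurospheres from four GBM patients, seven concentrations, 48 h exposure and ATP-based viability; confirmation added three slower-growing patient lines.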

astro = experiment: as above; conditions: viability, ATP luminescence, 48 h; series mostly up to 45.9 µM
Procedure, shortened: as §3

[2] = target: Nuclear receptor subfamily 1 group I member 2 (Rattus norvegicus) (UniProt Q9R1A7); experiment: qHTS assay for small molecule activators of the rat pregnane X receptor (rPXR) signaling pathway (AID 651751; call rule not given here; further: 0% is about no effect); conditions: rPXR reporter cells, luciferase (One-Glo), 24 h
Nuclear receptor subfamily 1 group I member 2 (Rattus norvegicus), sequence (Q9R1A7 whole entry, looked up): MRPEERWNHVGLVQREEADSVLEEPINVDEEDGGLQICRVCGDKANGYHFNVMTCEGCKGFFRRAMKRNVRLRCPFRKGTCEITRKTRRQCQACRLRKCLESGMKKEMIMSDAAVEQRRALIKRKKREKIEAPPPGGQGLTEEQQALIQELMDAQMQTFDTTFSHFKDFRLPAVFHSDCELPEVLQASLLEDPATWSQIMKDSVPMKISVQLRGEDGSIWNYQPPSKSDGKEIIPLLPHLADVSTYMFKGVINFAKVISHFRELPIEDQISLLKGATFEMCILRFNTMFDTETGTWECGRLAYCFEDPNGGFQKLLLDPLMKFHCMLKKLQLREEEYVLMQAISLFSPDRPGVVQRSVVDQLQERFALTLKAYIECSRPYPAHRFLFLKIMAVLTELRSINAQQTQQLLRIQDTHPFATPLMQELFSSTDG

[3] = qHTS assay for small molecule activators of the human pregnane X receptor (PXR) signaling pathway (AID 720659; call rule not given here; further: 0% is about no effect)
[4] = at 45.9 µM (top of the series), tumour line B
[5] = at 45.9 µM (top of the series), tumour line D
[6] = at 46.1 µM (top of the series), tumour line C
[7] = at 46 µM (top of the series), tumour line A
[8] = at 20 µM (top of the series), tumour line C
[9] = at 21.2 µM (top of the series), tumour line B
[10] = at 21.2 µM (top of the series), tumour line D
[11] = at 21.3 µM (top of the series), tumour line A

NC(=O)c1ccc([N+](=O)[O-])cc1Cl
inactive: outcome (NIH3T3) | outcome (UISO) | outcome (WaGa) | outcome (C33A) | outcome (CAOV3) | outcome (CASKI) | outcome (Es-2) | outcome (HeLa) | outcome (Hek293T) | outcome (JEG-3) | Potency (OV90) | outcome (PA-1) | outcome (SKOV3) | outcome (Tov-21-G) | outcome (Tov112D) | activity, negative = cell killing [1, 4] -9.49% | activity, negative = cell killing [1, 5] -5.61% | activity, negative = cell killing [1, 6] -36.6% | outcome (astro)

NC(=O)N[C@@H](CCC(=O)O)C(=O)O
inactive: outcome (NIH3T3) | outcome (UISO) | outcome (WaGa) | outcome (C33A) | outcome (CAOV3) | outcome (CASKI) | outcome (Es-2) | outcome (Hek293T) | outcome (JEG-3) | Potency (OV90) | outcome (SKOV3) | activity, negative = cell killing [1, 4] -6.35% | activity, negative = cell killing [1, 5] -8.74% | activity, negative = cell killing [1, 7] -22.8% | activity, negative = cell killing [1, 6] -19.7%

COC(=O)c1ccc(O)cc1
inactive: outcome (NIH3T3) | outcome (UISO) | outcome (WaGa) | outcome (C33A) | outcome (CASKI) | outcome (Es-2) | outcome (HeLa) | outcome (Hek293T) | outcome (JEG-3) | Potency (OV90) | outcome (PA-1) | outcome (SKOV3) | outcome (Tov-21-G) | outcome (Tov112D) | activity, negative = cell killing [1, 4] -4.62% | activity, negative = cell killing [1, 5] -7.84% | activity, negative = cell killing [1, 6] -1.97% | outcome (astro) | max response [2] -3.01% | outcome [3]

C[n+]1ccccc1/C=N/O
inactive: outcome (NIH3T3) | outcome (UISO) | outcome (WaGa) | outcome (C33A) | outcome (CAOV3) | outcome (CASKI) | outcome (Es-2) | outcome (HeLa) | outcome (Hek293T) | outcome (JEG-3) | Potency (OV90) | outcome (SKOV3) | outcome (Tov-21-G) | outcome (Tov112D) | activity, negative = cell killing [1, 8] -23.9% | activity, negative = cell killing [1, 9] -15% | activity, negative = cell killing [1, 10] -26.7% | activity, negative = cell killing [1, 11] -10.2% | outcome (astro)

Cc1ccsc1/C=C/C1=NCCCN1C
inactive: outcome (NIH3T3) | outcome (UISO) | outcome (WaGa) | outcome (C33A) | outcome (CASKI) | outcome (Es-2) | outcome (HeLa) | outcome (Hek293T) | outcome (JEG-3) | Potency (OV90) | outcome (PA-1) | outcome (Tov-21-G) | outcome (Tov112D) | activity, negative = cell killing [1, 8] -9.86% | activity, negative = cell killing [1, 9] -2.99% | activity, negative = cell killing [1, 10] -7.19% | activity, negative = cell killing [1, 11] -22.2% | outcome (astro)

Cc1cccc(C(=O)O)c1O
inactive: outcome (NIH3T3) | outcome (UISO) | outcome (WaGa) | outcome (C33A) | outcome (CAOV3) | outcome (CASKI) | outcome (JEG-3) | Potency (OV90) | outcome (PA-1) | outcome (SKOV3) | outcome (Tov112D) | activity, negative = cell killing [1, 4] -1.64% | activity, negative = cell killing [1, 5] -5.93% | activity, negative = cell killing [1, 7] -19.5% | activity, negative = cell killing [1, 6] -18.8% | outcome (astro)

OCc1ccc(Cl)cc1Cl
inactive: outcome (NIH3T3) | outcome (UISO) | outcome (WaGa) | outcome (C33A) | outcome (CASKI) | outcome (Es-2) | outcome (HeLa) | outcome (Hek293T) | outcome (JEG-3) | Potency (OV90) | outcome (PA-1) | outcome (Tov-21-G) | outcome (Tov112D) | activity, negative = cell killing [1, 4] -6.96% | activity, negative = cell killing [1, 5] -3.9% | activity, negative = cell killing [1, 7] -3.28% | activity, negative = cell killing [1, 6] 6.97% | outcome (astro)

Cc1c(NC(=O)c2cccnc2)c(=O)n(-c2ccccc2)n1C
inactive: outcome (NIH3T3) | outcome (UISO) | outcome (WaGa) | outcome (C33A) | outcome (CASKI) | outcome (Es-2) | outcome (HeLa) | outcome (Hek293T) | outcome (JEG-3) | Potency (OV90) | outcome (PA-1) | outcome (Tov-21-G) | outcome (Tov112D) | activity, negative = cell killing [1, 8] -4.61% | activity, negative = cell killing [1, 9] 2.25% | activity, negative = cell killing [1, 10] 12.3% | activity, negative = cell killing [1, 11] -13.1% | outcome (astro)

O=S1(=O)OC(c2ccc(O)cc2)(c2ccc(O)cc2)c2ccccc21
inactive: outcome (NIH3T3) | outcome (UISO) | outcome (WaGa) | outcome (C33A) | outcome (CASKI) | outcome (Es-2) | outcome (HeLa) | outcome (Hek293T) | outcome (JEG-3) | Potency (OV90) | outcome (PA-1) | outcome (SKOV3) | outcome (Tov-21-G) | outcome (Tov112D) | activity, negative = cell killing [1, 4] -17.4% | activity, negative = cell killing [1, 5] -14.4% | activity, negative = cell killing [1, 6] 11.5% | outcome (astro)

Cc1onc(-c2ccccc2)c1-c1ccc(S(N)(=O)=O)cc1
inactive: outcome (NIH3T3) | outcome (UISO) | outcome (WaGa) | outcome (CAOV3) | outcome (CASKI) | outcome (Es-2) | outcome (HeLa) | outcome (Hek293T) | outcome (JEG-3) | Potency (OV90) | outcome (PA-1) | outcome (SKOV3) | outcome (Tov-21-G) | outcome (Tov112D) | activity, negative = cell killing [1, 4] -8.7% | activity, negative = cell killing [1, 5] -24.2% | activity, negative = cell killing [1, 6] -2.89%

O=C(O)Cn1c(C(=O)Nc2nc(-c3ccccc3Cl)cs2)cc2ccccc21
inactive: outcome (NIH3T3) | outcome (UISO) | outcome (WaGa) | outcome (C33A) | outcome (CAOV3) | outcome (CASKI) | outcome (Es-2) | outcome (HeLa) | outcome (Hek293T) | outcome (JEG-3) | Potency (OV90) | outcome (PA-1) | outcome (Tov-21-G) | outcome (Tov112D) | activity, negative = cell killing [1, 4] -16.8% | activity, negative = cell killing [1, 5] -18.1% | activity, negative = cell killing [1, 7] -41.5%

O=C(O)[C@@H]1[C@H]2C[C@H]3c4[nH]c5ccccc5c4CCN3C[C@@H]2CC[C@@H]1O
inactive: outcome (NIH3T3) | outcome (UISO) | outcome (WaGa) | outcome (C33A) | outcome (CAOV3) | outcome (CASKI) | outcome (Es-2) | outcome (HeLa) | outcome (Hek293T) | outcome (JEG-3) | outcome (PA-1) | outcome (SKOV3) | outcome (Tov-21-G) | outcome (Tov112D) | activity, negative = cell killing [1, 8] -17% | activity, negative = cell killing [1, 9] 2.22% | activity, negative = cell killing [1, 11] -34.6% | outcome (astro)

O=C(O)C(S)C(S)C(=O)O (centres undefined)
inactive: outcome (NIH3T3) | outcome (UISO) | outcome (WaGa) | outcome (C33A) | outcome (CAOV3) | outcome (CASKI) | outcome (Es-2) | outcome (HeLa) | outcome (Hek293T) | outcome (JEG-3) | Potency (OV90) | outcome (PA-1) | outcome (SKOV3) | outcome (Tov-21-G) | outcome (Tov112D) | outcome (astro)
